# Screening results (PubChem BioAssay)
# Rows were chosen to be rich in hits. Some 0.74% of all compounds tested hit in one or more screens of this group.
# Rv3671c protease = Rv3671c serine protease inhibitors, primary screen, biochemical, fluorescence polarization, M. tuberculosis H37Rv | inhibition, % at 5.96 µM | 0.048% of 320,000 active | AID 2606, 2010; in the data active means inhibition above about 38%;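 further: extracellular domain of Rv3671c used as enzyme; 0% = enzyme with DMSO and 100% = no enzyme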
# Target sequence (P9WHR9 whole entry, looked up, the tested form may be a part): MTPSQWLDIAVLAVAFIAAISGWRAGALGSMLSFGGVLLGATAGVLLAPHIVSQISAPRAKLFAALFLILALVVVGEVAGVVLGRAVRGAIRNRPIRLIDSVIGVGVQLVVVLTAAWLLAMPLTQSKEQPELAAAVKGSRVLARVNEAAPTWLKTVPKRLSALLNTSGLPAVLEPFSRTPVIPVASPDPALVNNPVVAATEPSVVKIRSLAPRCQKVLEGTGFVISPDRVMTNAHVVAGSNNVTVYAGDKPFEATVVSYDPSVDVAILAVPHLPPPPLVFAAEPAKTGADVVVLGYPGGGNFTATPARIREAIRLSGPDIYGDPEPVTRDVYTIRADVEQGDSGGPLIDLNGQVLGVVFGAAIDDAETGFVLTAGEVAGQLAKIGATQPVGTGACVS
# MazF activator = activators of E. coli MazEF toxin-antitoxin RNase, primary screen, biochemical, fluorescence, uHTS; Endoribonuclease toxin MazF (Escherichia coli (strain K12)), P0AE70; FAM/BHQ RNA-DNA oligo cleavage fluorescence, 5 h; activation, % at 20 µM; 0.32% of 350,000 active; AID 504720, 2011; in the data active means activation above about 50%
# Target sequence (P0AE70 whole entry, looked up): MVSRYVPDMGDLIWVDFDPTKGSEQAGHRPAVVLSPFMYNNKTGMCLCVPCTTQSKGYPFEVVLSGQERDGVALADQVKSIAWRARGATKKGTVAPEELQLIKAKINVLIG
# Mtb UGM inh = M. tuberculosis UGM enzyme inhibitors, primary screen, biochemical, fluorescence polarization, single point; purified UGM, fluorescence polarization probe displacement; UDP-galactopyranose mutase (Mycobacterium tuberculosis (strain ATCC 25618 / H37Rv)), …; 0.06% of 320,000 active; AID 504406, 2011; inhibition, % at 10 µM; in the data active means inhibition above about 10%, passing the limit was not always enough; inconclusive means no clear call, values can overlap the other calls
# FadD28 binding = inhibitors of FadD28 bisubstrate probe binding, primary screen, biochemical, fluorescence polarization, single point; Mycobacterium tuberculosis FadD28 fatty-acid-AMP ligase; inhibition, % at 12.5 µM; 0.22% of 360,000 active; in the data active means inhibition above about 8.5%, passing the limit was not always enough; inconclusive means no clear call, values can overlap the other calls
# Mtb bLac sens = beta-lactam sensitization of Mtb H37Rv, H37Rv; M. tuberculosis H37Rv growth with meropenem, percent inhibition; inhibition, % at 25 µM; AID 434955, 2010; 0.27% of 330,000 active; call rule not given here;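 further: growth measured after seven days incubation then overnight dye step; 0% = bacteria only wells and 100% = bacteria with antibiotic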
# BH1578 lux ind = inducers of Vibrio cholerae quorum light production without autoinducers, primary screen, BH1578 luxS cqsA deficient, single point; V. cholerae BH1578 lux reporter, luminescence, 6 h; activation, % at 18.7 µM; 0.16% of 350,000 active; AID 588436, 2011; in the data active means activation mostly above about 9.7%, no sharp cut-off; inconclusive means no clear call, values can overlap the other calls; inactive means mostly below about 3.7%
# Starred values were filed as active, the others as inactive; i = inactive; ? = inconclusive; · = no result shown; + = active, no number.
SMILES,Rv3671c protease,MazF activator,Mtb UGM inh,FadD28 binding,Mtb bLac sens,BH1578 lux ind
CCN(CCNc1ccc([N+](=O)[O-])c2cccnc12)S(=O)(=O)c1ccccc1,0,138*,·,1,-8,0
O=C(Nc1ccc2c(c1)OCCO2)C(c1cc2ccccc2o1)N1CCN(C/C=C/c2ccccc2)CC1 (stereo not given),·,·,·,-4,·,·
O=Nc1c(O)n(Cc2ccccc2)c2ccccc12,-12,3,0,-3,-5,81*
CCCCN1C(=O)C(=O)N(CC(=O)Nc2cc(Cl)ccc2OC)C1=O,10,-2,·,-1,0,-2
CC1(C)C(/C=C/C=C/C=C/C=C2\N(CCCCS(=O)(=O)O)c3ccc4ccccc4c3C2(C)C)=[N+](CCCCS(=O)(=O)[O-])c2ccc3ccccc3c21,-87,-2,1,12*,19,i
COC(=O)c1ccc(OC)c(-c2c(OC)cc(OC)cc2OC)c1,5,2,-4,2,0,-3
COc1ccc(S(=O)(=O)Nc2ccc3c(c2)C(=O)N([C@H](C)CO)C[C@H](C)[C@@H](CN(C)S(=O)(=O)c2cccs2)O3)cc1,9,54*,-1,-1,1,-1
O=C(c1cc2ccccc2oc1=O)N1CCOCC1,8,-3,0,0,-3,0
COc1cc(NS(=O)(=O)c2ccc(Nc3nc(-c4cccc([N+](=O)[O-])c4)cs3)cc2)nc(OC)n1,-21,0,1,17*,0,-1
COC(=O)c1ccccc1NC(=O)Cn1cnc2c(cnn2-c2ccccc2)c1=O,-3,63*,2,-4,-3,0
Cc1cnc(C(=O)OCC(=O)Nc2ccc(Cl)cc2)cn1,0,-18,-1,-2,2,i
COC(=O)CSc1nc2ccc(C)cc2cc1C#N,-5,901*,-4,-5,7,-1
COc1ccc(O)c(/C=N/n2c(-c3ccco3)csc2=Nc2cccnc2)c1,9,-1,-3,1,2,0
Oc1ccc(/C=N/n2c(C3CCCCC3)n[nH]c2=S)c(O)c1,-3,-13,1,?,3,-1
CN(C)c1cc(-c2ccc([N+](=O)[O-])cc2)oc(=O)c1Cl,1,54*,1,-2,-2,-1
Cc1cccc(CN(C)CCc2ccccn2)c1,15,5,4,2,0,i
Nc1c(C(=O)C2CC2)sc2nc(-c3ccccc3)cc(C(F)(F)F)c12,-6,+,7,1,-2,i
CCOc1ccccc1NC(=O)Cn1cnc2c(cnn2-c2ccc(C)c(C)c2)c1=O,3,162*,0,-4,-4,i
Nc1ccc(-c2c3ccc(=O)cc-3oc3cc(O)ccc23)c(C(=O)O)c1,5,i,45*,5,2,-3
COc1cccc(-n2nnc3c(=O)n(Cc4c(F)cccc4Cl)cnc32)c1,1,90*,2,-2,7,0
CCC(=O)Nc1ccc2c(c1)Cc1cc([N+](=O)[O-])ccc1-2,·,58*,·,-1,·,i
CCN(CC)c1ccc(C=Nc2ccccc2)c(O)c1,-6,-1,-1,-2,7,-2
CN(C)C=Nc1c(Br)cc(Br)c2nonc12,-2,228*,-2,0,5,i
COC(=O)CSc1nc2cc(OC)ccc2cc1C#N,-4,203*,-1,-3,49,-1
C/C=C1\NC(=O)[C@H](C)NC(=O)[C@@H](NC(=O)[C@H](Cc2ccc(O)cc2)NC(=O)[C@@H](NC(=O)/C(C)=C/C)C(C)C)[C@@H](C)OC(=O)[C@H](CCCc2ccc(O)cc2)NC(=O)[C@@H](CCC(=O)OC)NC1=O,·,·,·,-3,·,·
SMILES,Rv3671c protease,MazF activator,Mtb UGM inh,FadD28 binding,Mtb bLac sens,BH1578 lux ind
CCc1nc2ccc(C(=O)N(C)CC(=O)Nc3cccc(F)c3)cc2nc1CC,-2,9,0,-3,-8,1
CCOC(=O)CNC(=O)/C=C/c1ccc2c(c1)OCO2,-16,-20,2,-1,-7,-1
O=C(CSc1ccc(-c2nc3ccccc3[nH]2)cn1)Nc1ccc2c(c1)OCCO2,-16,28,0,-3,5,i
COc1ccc(N2CCN(C(=O)COC(=O)COc3cccc(C(F)(F)F)c3)CC2)cc1,1,1,1,1,-8,i
CCN(CC)c1ccc(C=Nc2ccc(N(C)C)cc2)c(O)c1,-24,532*,0,-2,-5,i
N/C(=N\N=C/c1ccc(-c2ccc(O)c(C(=O)O)c2)o1)N[N+](=O)[O-],-1,7,0,12*,0,0
CCN(CC)c1nc2ccccc2nc1C(C#N)C(=O)NCCCOC (stereo not given),3,-9,0,0,2,0
Cc1ccc(S(=O)c2ccc([N+](=O)[O-])c3nonc23)cc1 (stereo not given),·,375*,·,?,·,i
COc1ccccc1/C=C1\SC(=S)N(CCC(=O)NC2=NCCS2)C1=O,-17,172*,2,-2,89,i
COCCn1c(C)cc(/C=N/NC(=O)c2cc3ccccc3cc2O)c1C,5,2,-2,11*,-1,i
Cc1ccc(CSCCNC(=O)c2ccc(C)cc2)cc1,5,-11,1,2,1,0
NS(=O)(=O)c1ccc(Nc2nc(-c3ccc(O)cc3)cs2)cc1,12,10,3,10*,-1,0
CCOC(=O)/C(=N\Nc1ccc(C(C)=O)cc1)c1csc(Nc2ccccc2)n1,-4,56*,1,-2,0,2
COc1ccc2oc(C(=O)OCC(=O)Nc3cc(S(=O)(=O)N4CCOCC4)ccc3OC)c(C)c2c1,9,-4,-1,-6,-6,-19
Cc1ccc(-n2c(O)c(C=Nc3ccccc3N)c(=O)[nH]c2=O)cc1C,-6,-24,0,-2,-3,0
Cc1ccc(N=Nc2[nH]c3ccccc3c2O)cc1,-10,564*,-1,-2,-2,0
O=C1c2cccc3c(N4CCCCC4)ccc(c23)C(=O)N1c1ccccn1,-3,-83,10*,0,·,-5
Cc1c(C(=O)O)cccc1-c1ccc(/C=N/Nc2ccc(Br)cc2)o1,7,2,1,17*,97,3
Cn1c(CNC(=O)c2ccc(Cl)cc2)nnc1SCC(=O)Nc1sc2c(c1C#N)CCCC2,1,106*,0,-4,-7,0
